Unmarked numbers belong to inactive results. Inconclusive results are not listed. Where a call stands in place of a potency, no number is given. Active and inactive are the calls of the source. Unless noted, calls follow the shape of the full dose curve.
test system: not listed separately; assay: qHTS assay to identify small molecule agonists of the sonic hedgehog signaling (Shh) pathway (AID 1259368); conditions: NIH/3T3 Gli1-Luc reporter, luciferase, 24 h, active compounds read high; series mostly up to 92.4 µM;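 also: NIH/3T3-derived 3T3Gli1-Luc cells carrying a stable Gli1-driven firefly luciferase reporter; nearly all actives have a fitted effect of over 15% in size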
How it was run: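 NIH/3T3-derived 3T3Gli1-Luc cells with stably integrated Gli1-driven firefly luciferase, 2,000 cells/well, compounds added after 4 hr. Incubated 24 hr at 37C, 5% CO2; luminescence read after 30 min with luciferase reagent at room temperature.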

Row | Compound | outcome | activity change
1 | Fc1cc(Br)ccc1CBr | inactive | –
2 | CC(Cl)(Cl)[N+](=O)[O-] | inactive | –
3 | COC(=O)C(c1ccccc1)C1CCCCN1 (stereo not given) | inactive | –
4 | CNC(=O)N(C)c1nc2ccccc2s1 | inactive | –
5 | CC1COC2(c3ccccc3Cl)c3cc(Cl)ccc3NC(=O)CN12 (stereo not given) | inactive | –
6 | O=C1OC(CCN2CCCCC2)OC1(c1ccccc1)c1ccccc1 (stereo not given) | inactive | –
7 | COc1ncc(F)c2nc(S(=O)(=O)Nc3c(F)cccc3F)nn12 | inactive | –
8 | CNC(=O)Oc1c(C(C)(C)C)cc(C)cc1C(C)(C)C | inactive | –
9 | Clc1ccccc1N1CCNCC1 | inactive | –
10 | O=C(O)c1ccc2[nH]cc(CCCCN3CC=C(c4ccccc4)CC3)c2c1 | inactive | –
11 | CCOP(=S)(OCC)Oc1ncn(-c2ccccc2)n1 | inactive | –
12 | CCCCCCI | inactive | –
13 | CCC(=O)C(CCN(C)C)(c1ccccc1)c1ccccc1 | inactive | –
14 | CC(C(O)c1ccccc1)N(C)C/C=C/c1ccccc1 (stereo not given) | inactive | –
15 | CC(Oc1ccc(Oc2ncc(C(F)(F)F)cc2Cl)cc1)C(=O)O (stereo not given) | inactive | –
16 | C#C[C@]1(O)C=C[C@H]2[C@@H]3CCC4=CC(=O)CC[C@@H]4[C@H]3CC[C@@]21CC | inactive | –
17 | N#CC(Cl)(Cl)Cl | inactive | –
18 | COP(N)(=S)Oc1ccccc1C(=O)OC(C)C (stereo not given) | inactive | –
19 | O=CNC(N1CCN(C(NC=O)C(Cl)(Cl)Cl)CC1)C(Cl)(Cl)Cl (stereo not given) | inactive | –
20 | CC1=C(C(=O)O)N2C(=O)[C@@H](N)[C@H]2SC1 | – | 0.0682% [at 18.9 µM]
21 | Cc1cnc[nH]1 | inactive | –
22 | C#CCN1C(=O)COc2cc(F)c(N3C(=O)C4=C(CCCC4)C3=O)cc21 | inactive | –
23 | CCCCOC(=O)c1ccccc1C(=O)O | inactive | –
24 | CC(C)CC#N | inactive | –
25 | CCOC(=O)C1(c2ccccc2)CCN(CCc2ccc(N)cc2)CC1 | inactive | –
26 | CCC(=O)c1ccccc1 | inactive | –
27 | C[C@]12CC[C@H]3[C@@H](CCC4=CC(=O)CC[C@@]43C)[C@@H]1CC[C@@H]2C(=O)O | inactive | –

test system: not listed separately; assay: qHTS assay to identify small molecule antagonists of the sonic hedgehog signaling (Shh) pathway (AID 1259369); conditions: NIH/3T3 Gli1-Luc reporter, Shh antagonist, luminescence 24 h; series mostly up to 92.4 µM; also: nearly all actives have a fitted effect of over 45% in size; also: potency is read from the fitted curve at half-maximal effect
How it was run: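 NIH/3T3-derived Gli1-Luc reporter cells plated 4 h, dosed with compound, then stimulated with conditioned medium for 24 h at 37 C. Firefly luciferase luminescence read after 30 min with detection reagent at room temperature.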

Row | Compound | Potency
28 | Fc1cc(Br)ccc1CBr | inactive
29 | CC(Cl)(Cl)[N+](=O)[O-] | inactive
30 | COC(=O)C(c1ccccc1)C1CCCCN1 (stereo not given) | inactive
31 | c1cc2c(c(N3CCNCC3)c1)OCCO2 | inactive
32 | CC1COC2(c3ccccc3Cl)c3cc(Cl)ccc3NC(=O)CN12 (stereo not given) | 29.8 µM (active)
33 | c1ccc(N2CCNCC2)cc1 | inactive
34 | COc1ncc(F)c2nc(S(=O)(=O)Nc3c(F)cccc3F)nn12 | inactive
35 | CNC(=O)Oc1c(C(C)(C)C)cc(C)cc1C(C)(C)C | inactive
36 | CCN(CC)C(C)C(=O)c1ccccc1 (stereo not given) | inactive
37 | CCOP(=S)(OCC)Oc1ncn(-c2ccccc2)n1 | inactive
38 | CCCCCCI | inactive
39 | CC(C(O)c1ccccc1)N(C)C/C=C/c1ccccc1 (stereo not given) | inactive
40 | CCC(C)(C)c1cc(-n2nc3ccccc3n2)c(O)c(C(C)(C)CC)c1 | inactive
41 | C#C[C@]1(O)C=C[C@H]2[C@@H]3CCC4=CC(=O)CC[C@@H]4[C@H]3CC[C@@]21CC | 15 µM (active)
42 | N#CC(Cl)(Cl)Cl | inactive
43 | COP(N)(=S)Oc1ccccc1C(=O)OC(C)C (stereo not given) | inactive
44 | O=CNC(N1CCN(C(NC=O)C(Cl)(Cl)Cl)CC1)C(Cl)(Cl)Cl (stereo not given) | inactive
45 | CC(COc1ccc(Oc2ccccc2)cc1)Oc1ccccn1 (stereo not given) | inactive
46 | CCOP(=O)(OCC)OP(=O)(OCC)OCC | inactive
47 | CCCCOC(=O)c1ccccc1C(=O)O | inactive
48 | CC(C)CC#N | inactive
49 | Cc1nc(N)nc(N)n1 | inactive
50 | CCC(=O)c1ccccc1 | inactive
51 | C[C@]12CC[C@H]3[C@@H](CCC4=CC(=O)CC[C@@]43C)[C@@H]1CC[C@@H]2C(=O)O | inactive

target: Estrogen receptor beta (Homo sapiens) (UniProt Q92731); assay: qHTS assay to identify small molecule agonists of the estrogen receptor beta (ER-beta) signaling pathway (AID 1259377; active = well fitted activation curve with a large enough effect in the signal ratio in the repeat runs, not every such curve was filed as active; the % refers to the signal ratio); conditions: ER-beta-UAS-bla HEK293T, beta-lactamase FRET ratio, 16 h; series mostly up to 92.4 µM
Sequence (Q92731 whole entry, looked up): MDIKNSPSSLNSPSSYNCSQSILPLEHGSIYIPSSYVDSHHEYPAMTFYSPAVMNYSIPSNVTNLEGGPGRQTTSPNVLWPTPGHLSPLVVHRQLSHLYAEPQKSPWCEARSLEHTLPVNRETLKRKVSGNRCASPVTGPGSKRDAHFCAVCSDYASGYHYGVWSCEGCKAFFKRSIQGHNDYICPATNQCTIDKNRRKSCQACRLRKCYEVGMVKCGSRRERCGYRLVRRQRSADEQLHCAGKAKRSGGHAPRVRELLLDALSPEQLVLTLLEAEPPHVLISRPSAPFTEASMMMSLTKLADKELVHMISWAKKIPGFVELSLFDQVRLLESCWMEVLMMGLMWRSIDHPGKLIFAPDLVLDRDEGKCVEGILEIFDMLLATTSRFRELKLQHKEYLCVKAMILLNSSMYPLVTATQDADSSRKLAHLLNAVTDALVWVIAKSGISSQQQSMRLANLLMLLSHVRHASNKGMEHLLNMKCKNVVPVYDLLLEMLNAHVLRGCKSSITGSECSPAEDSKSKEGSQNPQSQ
How it was run: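 ER-beta-UAS-bla HEK293T cells in medium with 2% charcoal-stripped FBS were exposed to compounds for 16 h at 37C. Beta-lactamase reporter activity was read as fluorescence after 2 h with LiveBLAzer B/G FRET substrate at room temperature.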

Row | Compound | outcome | activation
52 | Fc1cc(Br)ccc1CBr | inactive | –
53 | CC1COC2(c3ccccc3Cl)c3cc(Cl)ccc3NC(=O)CN12 (stereo not given) | inactive | –
54 | O=C1OC(CCN2CCCCC2)OC1(c1ccccc1)c1ccccc1 (stereo not given) | inactive | –
55 | c1ccc(N2CCNCC2)cc1 | inactive | –
56 | CCOP(=S)(OCC)Oc1ncn(-c2ccccc2)n1 | inactive | –
57 | CCCCCCI | inactive | –
58 | CCOC(=O)C(c1c(O)c2ccccc2oc1=O)c1c(O)c2ccccc2oc1=O | inactive | –
59 | CC(C(O)c1ccccc1)N(C)C/C=C/c1ccccc1 (stereo not given) | inactive | –
60 | CCC(C)(C)c1cc(-n2nc3ccccc3n2)c(O)c(C(C)(C)CC)c1 | inactive | –
61 | C#C[C@]1(O)C=C[C@H]2[C@@H]3CCC4=CC(=O)CC[C@@H]4[C@H]3CC[C@@]21CC | inactive | –
62 | N#CC(Cl)(Cl)Cl | inactive | –
63 | O=CNC(N1CCN(C(NC=O)C(Cl)(Cl)Cl)CC1)C(Cl)(Cl)Cl (stereo not given) | inactive | –
64 | CC(COc1ccc(Oc2ccccc2)cc1)Oc1ccccn1 (stereo not given) | inactive | –
65 | CC1=C(C(=O)O)N2C(=O)[C@@H](N)[C@H]2SC1 | – | 1.69% [at 19 µM]
66 | Cc1cnc[nH]1 | inactive | –
67 | CCCCOC(=O)c1ccccc1C(=O)O | inactive | –
68 | CC(C)CC#N | inactive | –
69 | CCOC(=O)C1(c2ccccc2)CCN(CCc2ccc(N)cc2)CC1 | inactive | –
70 | C[C@]12CC[C@H]3[C@@H](CCC4=CC(=O)CC[C@@]43C)[C@@H]1CC[C@@H]2C(=O)O | inactive | –
